# Reference: article PMC4336329 (PLoS ONE, 2015)
# The campaign covered roughly 310,000 compounds. About 14,000 (4.5%) showed an effect of 50% or more. The effect is printed as a negative number. The list comes from a sample in which strong results are over-represented; it also holds similar structures and randomly drawn compounds.
# Target: human ether-à-go-go-related gene (hERG) potassium channel (human, UniProt Q12809)
# Test: primary screen, population patch clamp on CHO cells stably expressing hERG; higher = less effect of the substance
# 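Also: peak tail current of the secondary pulse compared with the same well before compound.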
# human ether-à-go-go-related gene (hERG) potassium channel, sequence (Q12809 whole entry, looked up): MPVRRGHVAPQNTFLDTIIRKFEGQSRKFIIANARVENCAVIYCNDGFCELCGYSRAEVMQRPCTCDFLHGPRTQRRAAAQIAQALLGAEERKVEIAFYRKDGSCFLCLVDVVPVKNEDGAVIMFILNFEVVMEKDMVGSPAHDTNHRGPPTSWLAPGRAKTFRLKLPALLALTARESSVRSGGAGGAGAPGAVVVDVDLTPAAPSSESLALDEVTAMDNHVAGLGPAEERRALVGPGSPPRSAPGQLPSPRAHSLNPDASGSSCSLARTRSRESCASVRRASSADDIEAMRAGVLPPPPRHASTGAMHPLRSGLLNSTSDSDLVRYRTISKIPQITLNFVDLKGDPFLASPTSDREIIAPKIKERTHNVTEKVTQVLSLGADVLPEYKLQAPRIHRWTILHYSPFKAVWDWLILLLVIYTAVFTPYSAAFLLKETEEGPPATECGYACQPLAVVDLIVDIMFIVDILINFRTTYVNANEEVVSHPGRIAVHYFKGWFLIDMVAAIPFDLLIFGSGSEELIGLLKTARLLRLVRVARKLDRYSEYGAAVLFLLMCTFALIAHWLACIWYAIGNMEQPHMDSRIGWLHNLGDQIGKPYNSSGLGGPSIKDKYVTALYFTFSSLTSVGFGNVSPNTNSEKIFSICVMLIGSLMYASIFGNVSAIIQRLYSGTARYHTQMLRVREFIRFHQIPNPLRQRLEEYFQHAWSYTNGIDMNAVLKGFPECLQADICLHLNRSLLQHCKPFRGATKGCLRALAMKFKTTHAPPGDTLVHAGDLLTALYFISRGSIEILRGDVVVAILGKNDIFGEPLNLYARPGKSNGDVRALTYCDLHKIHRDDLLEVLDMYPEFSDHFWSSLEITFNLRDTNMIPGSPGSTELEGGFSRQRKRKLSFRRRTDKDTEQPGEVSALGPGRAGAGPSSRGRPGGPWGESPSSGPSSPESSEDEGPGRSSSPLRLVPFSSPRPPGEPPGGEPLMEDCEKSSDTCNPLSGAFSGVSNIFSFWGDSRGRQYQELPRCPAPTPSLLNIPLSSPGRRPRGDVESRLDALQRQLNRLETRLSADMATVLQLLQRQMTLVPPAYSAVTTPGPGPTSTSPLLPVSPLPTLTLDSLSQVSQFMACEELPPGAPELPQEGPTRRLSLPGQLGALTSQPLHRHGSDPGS
row,Structure (SMILES),"hERG current change (%, negative = inhibition) at 10uM"
1,CC(CCN1CCN(CCO)CC1)c1ccccc1 (stereo not drawn),9.32%
2,Cn1c(SCc2cc(=O)n3cc(Br)ccc3n2)nnc1C1COc2ccccc2O1 (stereo not drawn),-72%
3,O=C(NCCCCCCNC(=O)OCCO)OCCO,28.4%
4,C=CCn1c(O)c(N=NC(=O)CNC(=O)c2ccco2)c2ccccc21,-4.55%
5,COc1ccc([N+](=O)[O-])cc1N(CC(O)CN(CC(C)C)CC(C)C)S(=O)(=O)c1ccccc1 (stereo not drawn),-1.91%
6,O=S(=O)(Nc1ccc(S(=O)(=O)N2CCCC2)cc1)c1ccccc1Br,3.27%
7,O=C(CCN=C1NS(=O)(=O)c2ccccc21)OCC(=O)c1ccc(F)cc1,-3.17%
8,N#CC1=C(SCc2ccccc2)NC(=O)CC1c1ccco1 (stereo not drawn),10.9%
9,COc1ccccc1N1C(=O)NC(=O)C(CCc2ccncc2)(CCc2ccncc2)C1=O,-46.6%
10,COC(=O)c1c(NC(C)=O)sc2c1CCN(Cc1ccccc1)C2.Cl,-9.29%
11,COc1ccc(C(=S)N2CCCC2)cc1C,4.72%
12,Nc1cc(C(=O)OCC(=O)c2ccc(CC(=O)N3CCOCC3)s2)ccc1Cl,-27.8%
13,CCOc1cc(N2CCOCC2)c(OCC)cc1NC(=O)C(C)(C)C,17.4%
14,COc1ccc(N2CCN(c3ccc([N+](=O)[O-])cc3Cl)CC2)cc1,-12.1%
15,CCOC(=O)N1CCC(NC(=O)c2ccc(Cl)cc2)CC1,-14.5%
16,COc1cc(S(=O)(=O)N(Cc2cccnc2)Cc2ccco2)ccc1-n1cnnn1,-52.3%
17,CCOC(=O)CC(C#N)c1cn(C)c2ccccc12 (stereo not drawn),-17.8%
18,Cn1cc(/C=N\NC(=O)C2COc3ccccc3O2)c2ccccc21 (stereo not drawn),9.62%
19,CN(C)CCCN(C(=O)c1ccco1)c1nc(-c2ccc(Cl)cc2)cs1.Cl,-72.5%
20,N#C/C(=C\c1ccc(Cl)cc1)c1nc2ncccc2[nH]1,-15.1%
21,O=C(c1cccc(F)c1)N1CCC(c2nc3ccccc3s2)CC1,-49.9%

row,Structure (SMILES),"hERG current change (%, negative = inhibition) at 10uM"
1,CN(Cc1cccc(Cl)c1)C(=O)C1CCC(=O)N(C2CC2)C1 (stereo not drawn),1.31%
2,CN(Cc1nccs1)C(=O)C1CCC(=O)N(Cc2ccccc2F)C1 (stereo not drawn),-16.1%
3,O=C(NCCCN1CCN(c2ccccc2)CC1)Nc1ccccc1C(F)(F)F,-49.3%
4,O=C(N[C@H]1CC1c1ccccc1)c1ccc([N+](=O)[O-])cc1 (stereo partly drawn),-6.56%
5,CCCCCCn1c(O)c(C=NCCN2CCOCC2)c(=O)[nH]c1=O,-7.56%
6,CCCCCSc1cc(O)c(C(CNC)C(C)C)cc1OC.O=C(O)/C=C\C(=O)O (stereo not drawn),-12.9%
7,CCOC(=O)C1CCN(Cc2cc(C(C)(C)C)c(O)c(C(C)(C)C)c2)CC1,-63.1%
8,CCCP(=O)(CC(=O)N(CC)CC)c1ccccc1 (stereo not drawn),12%
9,Cc1cccc(CN2CCC(CNC(=O)C3CCCN(S(=O)(=O)c4cnc[nH]4)C3)CC2)c1 (stereo not drawn),-1.13%
10,COc1ccc(CNC(=O)C[C@H]2C(=O)N(CCc3ccccc3)C[C@@H]2Cc2ccccc2)cc1,-53%
11,COC(=O)c1cccc(C(=O)N2CCCC(C(=O)c3cc(F)ccc3F)C2)c1 (stereo not drawn),-21%
12,COc1ccccc1OCC(=O)NCCS(=O)(=O)N1CCN(c2ccccc2)CC1,-44.4%
13,CCN(CC)CCNC(=O)c1ccc(NC(=O)Cc2ccccc2F)cc1,-6.75%
14,COc1cc(C(=O)ON=C2C(C)=CC(=O)C=C2C)cc(OC)c1OC,-11.9%
15,CN(C(=O)COC(=O)/C=C/c1cn(-c2ccccc2)nc1-c1ccc2c(c1)OCCO2)C1CCS(=O)(=O)C1 (stereo not drawn),-3.86%
16,CCn1c(NC(=O)c2ccc(F)cc2)c2ccccc2nc1=O,-11.7%
17,COC(=O)c1ccccc1NC(=S)N(Cc1ccc2c(c1)OCO2)Cc1cc2ccc(C)cc2[nH]c1=O,15.1%
18,CCOc1ccc2nc(NCCNC(=O)C(C)C)c(C)cc2c1,-61%
19,Cc1c(NC(=O)c2ccco2)cccc1C(=O)NN1C(=O)c2ccccc2C1=O,16.4%
20,c1ccc(OCc2noc(CN3CC[C@@H]4CCCC[C@H]4C3)n2)cc1,0.704%
21,CCCCNS(=O)(=O)c1ccc2nc(-c3cccnc3)cc(C(=O)NC(C)C)c2c1,16.7%

row,Structure (SMILES),"hERG current change (%, negative = inhibition) at 10uM"
1,Cc1ccc(-c2csc(NC(=O)CN3CCC(C(N)=O)CC3)n2)cc1,8.38%
2,S=C(Nc1ccccc1)N1CCN(Cc2ccccc2)CC1,-4.13%
3,COC(=O)Cc1ccc(NC(=S)N2CCCC(C)C2)cc1 (stereo not drawn),12.7%
4,C=CCSc1nnc2n(-c3ccccc3OC)c(=O)c3c4c(sc3n12)CCC4,-64.5%
5,O=S(=O)(c1ccc(Br)cc1)N1CCCN(Cc2cccc(F)c2)CC1,-17.9%
6,Fc1ccc(CNC2CCN(Cc3ccccc3)CC2)cc1,-65.3%
7,O=C(c1ccc(S(=O)(=O)N2CCOCC2)cc1)N1CCN(c2ccccn2)CC1,4.62%
8,COc1ccc(C(=O)Nc2c3c(nn2C(C)(C)C)CS(=O)(=O)C3)cc1OC,13.1%
9,S=c1[nH]nc(Cc2sc(-c3ccccc3)nc2-c2ccccc2)o1,21.6%
10,CCN1CCN(C(=O)CN(c2ccc(F)cc2)S(=O)(=O)c2ccc(OC)c(OC)c2)CC1,-66.8%
11,O=C(NCC1CCCO1)c1ccc([N+](=O)[O-])s1 (stereo not drawn),25.4%
12,CCCCN(C)C(=S)Nc1ccc2nc(N3CCN(CC)CC3)cc(C)c2c1,-78.9%
13,Cc1ccc(CSc2nc3sc(C)c(C)c3c(=O)n2Cc2ccco2)cc1,-6.19%
14,CCN(CC)CC(=O)NC1CC(C)(C)Cc2c1cnn2-c1ccc(F)cc1 (stereo not drawn),7.43%
15,Br.CCOC(=O)c1c(CSC(=N)N)n(C)c2cc(Br)c(OC(C)=O)cc12,-68.7%
16,CCN1CCN(C(=O)c2ccc3c(Cl)c4c(nc3c2)CCCC4)CC1,6.65%
17,CCc1ccc(S(=O)(=O)NCc2cn3ccccc3n2)s1,-11%
18,Cc1cc2nnc(SCC(=O)Nc3cccc(S(=O)(=O)N4CCOCC4)c3)n2c2ccccc12,-14.4%
19,Cc1cc(C)nc(Oc2ccc(Br)cc2Br)n1,19.1%
20,O=C(Cc1cccs1)N=Nc1c(O)[nH]c2ccccc12,7.07%
21,O=C(NCc1ccccc1)c1ccc[n+]([O-])c1,30.8%

row,Structure (SMILES),"hERG current change (%, negative = inhibition) at 10uM"
1,COCCN1CCN(C(=O)c2ccc3oc(CCc4ccccc4)nc3c2)CC1,-30.1%
2,CN1C(=O)Cc2cc(S(=O)(=O)N3CCN(c4ccc(Cl)cc4)CC3)ccc21,-2.2%
3,CC(=O)c1cc(CN2CCN(Cc3ccccc3)C(CCO)C2)cs1 (stereo not drawn),2.03%
4,O=C(c1ccc(OC2CCN(CCc3ccccc3)CC2)cc1)N1CCCC1,-30%
5,Cc1cccn2c(=O)c3cc(C#N)c(=NC(=O)c4cccs4)n(CC(C)C)c3nc12,-11.5%
6,CCOc1ccc(N2CC(C(=O)N3CCCC3)CC2=O)cc1 (stereo not drawn),-4.65%
7,Cc1ccc(-c2nnc(N3CCCCC3)c3ccccc23)cc1S(=O)(=O)N1CCN(C)CC1,-58.7%
8,CCOC(=O)C1=c2s/c(=C\c3cccnc3)c(=O)n2C(N)=C(C(=O)OC)C1c1cccnc1 (stereo not drawn),14.7%
9,CCc1cccc(Nc2cc(C)nc3nc(C)nn23)c1,-25.3%
10,Cc1cnc(CN(C)Cc2c(C(=O)N3CCc4ccccc4C3)nc3ccc(Cl)cn23)[nH]1,-62.6%
11,CC(C(=O)N1CCN(c2ccc([N+](=O)[O-])cc2)CC1)N1C(=O)C2CC=CCC2C1=O (stereo not drawn),-72.2%
12,CN(CC(=O)NCCc1ccc(F)cc1)Cc1ccccc1,-2.73%
13,CCO[C@@H]1OC(C(=O)N2CCCCCCC2)=C[C@H](c2ccc(C(F)(F)F)cc2)[C@H]1CCCO,-21.4%
14,COc1ccccc1NC(=O)C1CCCN(c2cc(C)nc3ncnn23)C1 (stereo not drawn),-20.8%
15,Cc1ccc(C(=O)N/C(=C\c2cccs2)C(=O)NCC2CCCO2)cc1C (stereo not drawn),6.35%
16,Cc1ccc(NS(=O)(=O)c2ccc(-c3csc(C)n3)s2)c(C)c1,16%
17,O=[N+]([O-])c1ccc(N2CCN(CCO)CC2)cc1NCc1ccco1,-32.2%
18,O=C(CN1C(=O)NC2(CCc3ccccc32)C1=O)NCC(=O)Nc1ccc(F)cc1 (stereo not drawn),1.09%
19,COc1ccc(C(=O)C[n+]2cccc3cc(OC)ccc32)cc1.[Br-],6.04%
20,Clc1ccc(CN2CCCCCCC2)cc1,-33.1%
21,Cc1ccnc(NC(c2cccnc2)c2ccc3cccnc3c2O)c1 (stereo not drawn),-22.5%
